Experimental data: the supplement of paper PMC3334620
In all, about 33,000 sequences were measured (“E-score (-0.5 to 0.5)”: median about -0.021, highest 2% from about 0.32 on). What follows is part of a selection rich in the highest values, with near analogues and random picks from the rest.

Target: T1, Zap1 (UniProt P47043)
T1 sequence: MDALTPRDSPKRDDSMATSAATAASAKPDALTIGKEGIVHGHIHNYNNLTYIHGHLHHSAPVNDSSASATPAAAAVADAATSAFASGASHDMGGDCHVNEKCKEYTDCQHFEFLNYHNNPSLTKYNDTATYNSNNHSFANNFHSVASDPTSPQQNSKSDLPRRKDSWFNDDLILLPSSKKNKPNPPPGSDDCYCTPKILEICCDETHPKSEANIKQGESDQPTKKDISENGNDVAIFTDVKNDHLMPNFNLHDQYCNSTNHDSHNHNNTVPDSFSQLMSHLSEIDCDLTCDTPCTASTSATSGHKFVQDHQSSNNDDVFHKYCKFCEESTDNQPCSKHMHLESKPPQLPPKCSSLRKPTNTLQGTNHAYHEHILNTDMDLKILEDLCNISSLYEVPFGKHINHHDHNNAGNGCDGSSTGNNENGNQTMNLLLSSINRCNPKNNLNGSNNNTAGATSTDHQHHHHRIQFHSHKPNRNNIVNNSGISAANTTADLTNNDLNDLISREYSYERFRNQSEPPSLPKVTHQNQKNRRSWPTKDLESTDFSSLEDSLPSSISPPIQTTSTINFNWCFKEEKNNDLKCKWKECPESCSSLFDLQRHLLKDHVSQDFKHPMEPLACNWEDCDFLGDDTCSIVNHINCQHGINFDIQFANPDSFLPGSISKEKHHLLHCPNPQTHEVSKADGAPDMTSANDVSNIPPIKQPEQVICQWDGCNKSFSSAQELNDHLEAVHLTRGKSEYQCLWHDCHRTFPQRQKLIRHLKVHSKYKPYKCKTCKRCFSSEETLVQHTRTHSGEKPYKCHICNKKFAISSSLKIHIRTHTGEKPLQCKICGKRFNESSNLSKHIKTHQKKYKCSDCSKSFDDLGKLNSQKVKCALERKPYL
Assay: PBM E-score (8-mer binding enrichment) (E-score (-0.5 to 0.5)); higher = stronger / more preferred TF binding
Settings: protein concentration: 200 nM; construct: GST-full length
Method in brief: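 Full-length yeast transcription factors or their DNA-binding domains, GST-tagged and expressed with PURExpress, were applied at about 100-200 nM to universal all-10-mer Agilent arrays. These arrays had been made double-stranded by primer extension on fresh or once-stripped slides. Detection used fluorescent anti-GST, normalisation used masliner, and E-scores for ungapped eight-base words pooled with reverse complements came from the Universal PBM Analysis Suite.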

Sequence | PBM E-score
CTGTAAAC | 0.16
GTACACAA | 0.12
GCCTTTTA | 0.0912
ATAGGTTC | 0.138
ATGGTATC | 0.183
AACTTGCT | -0.17
CACCATAA | 0.0248
TAACCCGA | 0.345
TACTTGCA | 0.0221
ATCCTTCC | -0.306
AGCAGAAT | 0.0481
CAGTGCAA | -0.0222
ATTGGTTA | 0.402
CCGCGCGC | 0.0679
GTTTAGCA | -0.0642
GAAACTCC | -0.206
AAGTAACC | 0.393
AAACCCAT | 0.253
CGGGTTTC | 0.289
AAATCTTG | 0.0159
ATACCCAA | 0.247
AGGGTTCC | 0.354
AACGAATA | -0.00355
CGGGCGAG | -0.0126
CAACCGAA | 0.199

Sequence | PBM E-score
AACGGTCA | 0.324
ACCGGTTG | 0.119
CGAAGTCG | 0.0486
CTAGGTTC | 0.0156
CACAGAGA | -0.0512
ACCCTTCA | 0.341
ACCTTTTG | 0.364
CCAGGGCA | -0.123
ACCCCTAT | 0.324
GCGGGGTA | 0.293
CCTCAATA | 0.0804
TAAAGGAA | 0.00829
ACACCTAA | 0.0902
CGTACAGA | -0.231
CTATATAA | 0.24
GGTGGTAA | 0.274
AACCCTGG | 0.392
AGCGTCTA | -0.214
ACCAGGGG | -0.0398
AAAAGGTC | 0.367
AGCGCATG | -0.227
GCTTACCA | 0.0792
TCAGTGGA | -0.041
CAATGTTC | -0.213
AATGACGT | -0.0682

Sequence | PBM E-score
CCGCAACC | 0.34
ATTAACCG | 0.331
AGGTATAA | 0.317
CTCTGCAG | -0.126
CCCCCTAC | -0.32
CGGTTACC | 0.444
ACCCTCTA | 0.355
AGCGATGG | -0.195
ACGGTACC | 0.399
AGGTTAAT | 0.315
ACCCCCTG | -0.07
AAATAGCT | -0.141
AGTTATAA | 0.193
AATATCCT | 0.00302
GTAACCAC | 0.431
GCATCCAA | -0.203
ACCTCGTC | 0.0929
AGGGAGAA | -0.148
AATAACCG | 0.421
ATGTAACA | 0.153
CTACCCCC | -0.295
CGTCACAA | -0.0229
CGCCTGAG | -0.0453
CTAGGTTA | 0.42
ATCTAACC | 0.226

Sequence | PBM E-score
CGGTTACA | 0.411
CACTACCA | 0.22
CAACCTAA | 0.203
GACAAAGC | -0.143
ATAGAAGC | -0.0622
ATGAATGG | 0.203
GACCATAA | 0.287
AGAGCAAT | -0.181
GCCTAACC | 0.125
GTGGATGA | 0.014
CCAGTTAG | 0.00998
AAACCAAA | 0.254
AGGGTCCA | 0.214
ACAGAAAG | 0.11
CTTGCTAC | 0.0655
CCGTTATA | 0.103
ATCCTTGG | -0.139
AGTGGGAA | 0.022
CGGTAACA | 0.253
AACTTTAT | 0.0578
AGGTAACC | 0.441
GCCGAGGC | -0.0423
CTCCCTGC | -0.212
ATGACCCG | 0.269
GCGGTTAC | 0.452

Sequence | PBM E-score
ACCTTTGG | 0.236
ACGCGAAG | 0.0536
CAGTACCG | 0.104
GCGGTTGA | 0.149
AACCTGAT | 0.177
GGTCATAC | 0.313
AGTGACCG | 0.115
AGAGGTCA | 0.41
CCCCACCC | 0.357
AGGGTGAG | -0.118
GTGACGCA | 0.0591
AATCGCGG | -0.0922
TGTCACAA | 0.0989
CGAGGTCC | 0.0996
CACCTCTC | -0.242
TATTATGA | 0.00643
AGCTGGCG | -0.283
CGTCCTCA | -0.162
CACGGTCA | 0.262
ACCCTGTA | 0.353
GACAGCCA | -0.146
AGGTCATC | 0.373
CATATGGA | -0.057
GGGGGTAC | 0.186
GGTTATAA | 0.471

Sequence | PBM E-score
AAATCACT | 0.0213
CCCCAGGA | -0.128
GCTTAACA | -0.0361
CATGACCG | 0.177
AATGAATG | 0.0096
CATGACGC | -0.108
GAAGGTTA | 0.437
CGGGGCTA | -0.15
ACGTAACG | -0.248
GAGGTCAC | 0.392
AACCTTGG | 0.274
AAATGGTC | 0.207
CTTTCTTC | -0.0581
TAAGTTCA | 0.0427
TGTAATAA | 0.133
AATAGACG | -0.163
ATTGGCGG | -0.0834
CCCTGCGG | 0.292
CTGAGGTA | 0.275
CTGTTGCA | 0.201
GGGCTTAA | -0.0211
GATCAACC | -0.0383
GCCCTCTA | -0.245
CCACATCG | 0.0835
GGGTGACC | 0.385

Sequence | PBM E-score
TGCGCACA | -0.037
CTACCCCA | 0.139
CCAGGCCG | -0.0809
AACTGTTG | -0.147
AGAACCGG | -0.0565
GTTGTATA | 0.117
CGGGGTAA | 0.299
CTTGACCC | 0.311
ACTTTAGA | 0.0114
GCCATCCA | -0.197
ATCCAACA | 0.0629
TAAGACTA | -0.0191
AGGTAATA | 0.263
GTCCCTAA | 0.109
ATCCCCTA | 0.0194
CAACCCTA | 0.442
GGCTAGCC | -0.248
ACGGTATG | -0.0688
CTAGTTAA | 0.144
CGGGTCCC | -0.116
ATTTTGAC | 0.203
GTTATATA | 0.359
